# Measured values reported in PubChem BioAssay (Tox21).
# “And” between values parts separate entries of the source, which are not always exact repeats. Equal values may be shown once. Inconclusive results are not listed. A call without a number means that no potency is given here. Some structures have more than one record in an assay (separate samples or runs), and their calls can disagree. The source made the active and inactive calls. Calls come from the whole dose curve; as a rule, active = well fitted curve in the direction sought with a large enough effect in the repeat runs; inconclusive = weak or mixed curves; inactive = no such curve, though single readings can be large; an effect the other way counts as inactive or inconclusive.
# Assays:
# [1] = A CellTox Green Cytotoxicity Assay to monitor cytotoxicity in HEK293 cells - 32 hour (AID 1224881); note: nearly all actives have a fitted effect of over 40% in size; note: potency is the fitted concentration of half-maximal effect
# In short: (§1)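 Cytotoxicity was tracked continuously in HEK293 cells by a DNA-binding dye excluded from viable cells. Compounds were transferred in DMSO 5 h after seeding; fluorescence was recorded at intervals up to 40 h.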
# [2] = A CellTox Green Cytotoxicity Assay to monitor cytotoxicity in HepG2 cells - 0 hour (AID 1224882); note: nearly all actives have a fitted effect of over 35% in size
# In short: (§2)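 Real-time, homogeneous cytotoxicity readout: dead-cell DNA staining by CellTox Green in HepG2 monolayers, fluorescence measured at timed intervals up to 40 h of continuous compound exposure.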
# [3] = A CellTox Green Cytotoxicity Assay to monitor cytotoxicity in HepG2 cells - 32 hour (AID 1224883); note: nearly all actives have a fitted effect of over 50% in size; note: potency is the fitted concentration of half-maximal effect
# In short: as §2
# [4] = A CellTox Green Cytotoxicity Assay to monitor cytotoxicity in HEK293 cells - 8 hour (AID 1224884); note: nearly all actives have a fitted effect of over 35% in size; note: potency is the fitted concentration of half-maximal effect
# In short: as §1
# [5] = qHTS RealTime-Glo MT Cell Viability Assay in HepG2 cells - 16 hour (AID 1224885); note: nearly all actives have a fitted effect of over 50% in size; note: potency is the fitted concentration of half-maximal effect
# In short: (§3)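 Viability was tracked continuously by NanoLuc luminescence from prosubstrate reduced by living HepG2 cells, at successive time points over 40 h of compound exposure. Cells with reagent were preincubated 5 h at 37 °C before compound addition.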
# [6] = qHTS RealTime-Glo MT Cell Viability Assay in HEK293 cells - 24 hour (AID 1224886); note: nearly all actives have a fitted effect of over 50% in size; note: potency is the fitted concentration of half-maximal effect
# In short: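 Viability tracked continuously by luminescence as live cells reduce a prosubstrate for NanoLuc; HEK293 cells preincubated 5 h, compound-treated at 37 C, and read at 0, 8, 16, 24, 32 and 40 h.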
# [7] = qHTS RealTime-Glo MT Cell Viability Assay in HEK293 cells - 8 hour (AID 1224887); note: nearly all actives have a fitted effect of over 50% in size; note: potency is the fitted concentration of half-maximal effect
# In short: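 Nonlytic bioluminescent viability monitoring. HEK293 at 600 cells/well with reagent; 5 h settle; compound transfer by pintool; plates held at 37 C and read at set time points.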
# [8] = A CellTox Green Cytotoxicity Assay to monitor cytotoxicity in HEK293 cells - 16 hour (AID 1224888); note: nearly all actives have a fitted effect of over 35% in size; note: potency is the fitted concentration of half-maximal effect
# In short: as §1
# [9] = qHTS RealTime-Glo MT Cell Viability Assay in HepG2 cells - 0 hour (AID 1224889); note: nearly all actives have a fitted effect of over 50% in size; note: potency is the fitted concentration of half-maximal effect
# In short: as §3
# [10] = A CellTox Green Cytotoxicity Assay to monitor cytotoxicity in HepG2 cells - 8 hour (AID 1224890); note: nearly all actives have a fitted effect of over 45% in size
# In short: as §2
SMILES,Potency [1],Potency [2],Potency [3],Potency [4],Potency [5],Potency [6],Potency [7],Potency [8],Potency [9],Potency [10]
CCOC(=O)OC1=C(c2cc(C)ccc2C)C(=O)NC12CCC(OC)CC2 (stereo unspecified),inactive,inactive,inactive,inactive,inactive,inactive,inactive,inactive,inactive,inactive
N#Cc1ccccc1N,inactive,inactive,inactive,inactive,inactive,inactive,inactive,inactive,inactive,
Clc1ccc(C(c2ccc(Cl)cc2)C(Cl)(Cl)Cl)cc1,55.3 µM (active) and inactive,inactive,inactive,inactive,inactive,39.2 µM (active) and 43.6 µM (active),39.2 µM (active),inactive,inactive,inactive
CCCCCCCCCCCCCN1CC(C)OC(C)C1 (stereo unspecified),inactive,inactive,inactive,inactive,inactive,inactive,inactive,inactive,inactive,inactive
CC(C)C(=O)Cl,inactive,inactive,inactive,inactive,inactive,inactive,inactive,inactive,inactive,
C=CCOC(N)=O,inactive,inactive,inactive,inactive,inactive,inactive,inactive,inactive,inactive,inactive
Cc1ccc(OP(=O)(Oc2ccccc2)Oc2ccccc2)cc1,inactive,inactive,inactive,inactive,inactive,inactive,inactive,inactive,inactive,inactive
NNC(=O)c1ccccc1,inactive,inactive,inactive,inactive,inactive,inactive,inactive,inactive,inactive,inactive
FC(F)(F)c1cccc(C2=CCN(CCc3ccc4ccccc4c3)CC2)c1,inactive,inactive,inactive,inactive,inactive,inactive,inactive,inactive,inactive,inactive
CCC(C)(C)C(=O)OC1=C(c2ccc(Cl)cc2Cl)C(=O)OC12CCCCC2,inactive,inactive,inactive,inactive,inactive,inactive,inactive,inactive,34.7 µM (active),inactive
Cc1cc(C)c(C2=C(OC(=O)CC(C)(C)C)C3(CCCC3)OC2=O)c(C)c1,inactive,inactive,inactive,inactive,inactive,inactive,inactive,inactive,,inactive
NC(=O)CCl,inactive,inactive,inactive,inactive,inactive,inactive,inactive,inactive,inactive,inactive
N#C/C=C/c1ccccc1,inactive,inactive,inactive,inactive,inactive,inactive,inactive,inactive,inactive,inactive
CCSC(C)CC1CC(=O)C(/C(CC)=N/OC/C=C/Cl)=C(O)C1 (stereo unspecified),inactive,inactive,inactive,inactive,inactive,inactive,inactive,inactive,inactive,inactive
CC(c1ccc(O)cc1)c1ccc(O)cc1,inactive,inactive,inactive,inactive,inactive,45.9 µM (active) and inactive,inactive,inactive,inactive,inactive
CC(C)(COCC1CO1)COCC1CO1 (stereo unspecified),inactive,inactive,inactive,inactive,inactive,inactive,inactive,inactive,inactive,inactive
COc1ccc(N)cc1N,inactive,inactive,inactive,inactive,inactive,40.1 µM (active),25.3 µM (active),,inactive,inactive
[Hg+2].[I-].[I-],21.9 µM (active),inactive,7.76 µM (active),49 µM (active),11 µM (active),3.09 µM (active),,43.6 µM (active),24.5 µM (active),
CN(C)CCc1c[nH]c2cccc(O)c12,inactive,inactive,inactive,inactive,inactive,inactive,,inactive,inactive,inactive
COc1ccc(OC)c(CC(C)N)c1 (stereo unspecified),inactive,inactive,inactive,inactive,inactive,inactive,inactive,,inactive,
